Bioassay records (PubChem BioAssay)
Hits are enriched below; roughly 2.2% of the tested compounds scored in any of these assays.
HSP90 inh – HSP90 refolding inhibition in rabbit reticulocyte lysate; luciferase refolding luminescence, 3 h; inhibition, % at 5.6 µM; 0.91% of 290,000 active; AID 1789;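 active means inhibition above the screen-wide mean plus 3 SD, computed separately per campaign, cut at about 16% in these data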;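 further: 0% = DMSO wells and 100% = 60 µM geldanamycin wells; inhibitors lower the luminescence because luciferase stays unfolded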
TWEAK Fn14 block – TWEAK-Fn14 signaling inhibition | TWEAK-stimulated Fn14 reporter cells, luciferase luminescence, 8 h | inhibition, % at 10 µM | 2% of 360,000 active | AID 1159606; in the data active means inhibition above about 50%
TROY NFkB inh – inhibitors of TROY-dependent NF-kB signaling | Q293 LMP1-TROYcd NF-kB luciferase reporter, 4 h | 0.98% of 360,000 active | inhibition, % at 10 µM;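 active means compounds whose plate-normalised and pattern-corrected inhibition of the luciferase reporter signal at the single screening dose is 50% or more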
LGR2 antag – Drosophila LGR2 receptor signaling inhibition; 0.35% of 380,000 active; HEK293 LGR2, CRE-luciferase, bursicon-stimulated, 4 h; inhibition, % at 9.99 µM;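 active means drop in luminescence signal, shown as inhibition above about 50% in the replicate tests, limit read from the data, passing the limit was not always enough; inconclusive means probably only some replicates passing the limit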;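 further: agonist challenge used bursicon conditioned medium at about half maximal strength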
Numbers without * were called inactive; ? = inconclusive; . = no result given.

SMILES | HSP90 inh | TWEAK Fn14 block | TROY NFkB inh | LGR2 antag
CNC[C@H]1OCCCC[C@H](C)Oc2ccc(NC(=O)CCC(F)(F)F)cc2C(=O)N([C@@H](C)CO)C[C@@H]1C | . | . | . | -8
O=S(=O)(/C(=C/c1ccc(C(F)(F)F)cc1)c1nc2ccccc2[nH]1)c1ccccc1 | 5 | 63* | 15 | ?
CC(C)N(CC(=O)Nc1ccc(Cl)cc1C(F)(F)F)C(=O)CCl | -1 | 63* | -5 | 3
Cc1ccc(O)c(Nc2nc(-c3ccccc3)nc3ccccc23)c1 | 1 | 3 | 0 | -3
CO[C@H]1CN(C)C(=O)c2cc(NC(=O)C3CC3)ccc2OC[C@H](C)N(C)C[C@H]1C | . | . | . | 2
COCCNC(=O)C(=O)Nc1cccc(Br)c1 | -1 | -7 | -40 | -8
COC(=O)c1cc(OC)c(OC)cc1NC(=S)NC(=O)c1ccco1 | -3 | 74* | 7 | 13
CCCC(=O)Nc1ccc2c(c1)OC[C@H](C)N(C)C[C@H](C)[C@@H](OC)CN(C)C2=O | . | . | . | -12
C[C@H]1CN([C@@H](C)CO)C(=O)Cc2cc(NC(=O)CCN3CCOCC3)ccc2O[C@@H]1CN(C)Cc1ccc(Cl)c(Cl)c1 | . | . | . | -3
CN(C)c1ccc(/C=C/c2ccc3ccccc3n2)cc1 | 84* | 99* | 76* | 93*
C[C@H](CO)N1C[C@H](C)[C@@H](CN(C)C(=O)Nc2cccc3ccccc23)Oc2ccc(NS(=O)(=O)c3cccs3)cc2CC1=O | . | . | . | 5
Cc1ccc2[nH]cc(C(=O)CN3CCC4(CC3)OCCO4)c2c1 | -3 | 51* | -12 | .
N=C1S/C(=C\c2ccc(-c3cccc(Cl)c3)o2)C(=O)N1c1nccs1 | 0 | 90* | -6 | 10
CCCn1c(C)cc(C(=O)COc2ccc(-c3nnco3)cc2)c1C | 16* | 6 | 13 | -45
COC(=O)[C@@H]1C[C@]2(OC(=O)c3ccccc3)C=CC(=O)C[C@@H]2N1C(=O)OCc1ccccc1 | 2 | 51* | 24 | -1
N#Cc1c(NC(=O)CSc2ncn[nH]2)sc2c1CCCCC2 | 10 | 75* | 46 | 17
C[C@H](CO)N1C[C@H](C)[C@@H](CN(C)S(C)(=O)=O)Oc2ccc(NS(=O)(=O)c3ccc(Cl)cc3)cc2CC1=O | . | . | . | -3
CC=Cc1ccc2n(c1=O)C[C@@H]1[C@@H](CO)[C@H](C(=O)N3CCOCC3)N(CC3CC3)[C@H]21 (mixture of isomers) | . | . | . | -4
C/C=C/c1ccc([C@@H]2[C@H](CO)N(C(=O)CN(C)C)C23CN(C(=O)C2CC2)C3)cc1 | . | . | . | -2
COc1ccccc1NC(=O)N[C@@H]1CC[C@@H](CCn2cc(-c3cccnc3)nn2)O[C@H]1CO | . | . | . | -10
C[C@@H]1CCCCO[C@H](CN(C)C(=O)NC2CCCCC2)[C@H](C)CN([C@@H](C)CO)C(=O)c2cc(NC(=O)c3ccccc3)ccc2O1 | . | . | . | 9
CC(C)NC(=O)N1CC2(C1)[C@@H](c1ccccc1)[C@@H](CO)N2CCC(F)(F)F | . | . | . | 2
CCCOc1ccc(F)cc1-c1cc(C(=O)NCc2cc(C(F)(F)F)cc(C(F)(F)F)c2)[nH]n1 | . | 53* | 23 | .
C[C@@H]1CCCCO[C@@H](CN(C)Cc2ccc(C(F)(F)F)cc2)[C@@H](C)CN([C@H](C)CO)C(=O)c2cc(NC(=O)CCCCCC(=O)Nc3ccccc3N)ccc2O1 | . | . | . | -27
O=C(Nc1ccc(F)cc1)N[C@H]1CC[C@@H](CCNC(=O)c2ccccc2F)O[C@@H]1CO | . | . | . | -7
SMILES | HSP90 inh | TWEAK Fn14 block | TROY NFkB inh | LGR2 antag
COc1ccc(/C=N/Nc2nc(-c3cccc(S(=O)(=O)N4CCCC4)c3)cs2)cc1OC | -3 | 13 | 17 | -4
C[C@@H]1CCCCO[C@H](CN(C)C(=O)CCCN(C)C)[C@@H](C)CN([C@@H](C)CO)C(=O)c2cc(NC(=O)NC3CCCCC3)ccc2O1 | . | . | . | 2
CNS(=O)(=O)c1cc(NC(=O)c2cncn2-c2ccccc2)ccc1C | 2 | 79* | 11 | 6
COc1ccc(/C=N/NC(=O)c2ccoc2C)cc1COc1c(C)cccc1C | -1 | 74* | 41 | .
COc1ccc(OCC(=O)N2CCN(c3nnc(-c4ccccc4)c4ccccc34)CC2)cc1 | 2 | 7 | 27 | .
O=C(Nc1ncnc2c1C(c1ccccc1)c1c(ccc3ccccc13)O2)c1ccccc1 (stereo not drawn) | . | 54* | 13 | 1
C/C(=N\Nc1nc2ccccc2s1)c1cccs1 | -4 | 68* | -1 | 15
N#CC1(NC(=O)COC(=O)c2ccccc2[N+](=O)[O-])CCCCC1 | . | -14 | -31 | -1
C[C@@H]1CN([C@@H](C)CO)C(=O)c2cc(N(C)C)ccc2O[C@@H](C)CCCCO[C@H]1CN(C)Cc1ccc(C(F)(F)F)cc1 | . | . | . | 16
C[C@H](CO)N1C[C@H](C)[C@H](CN(C)Cc2ccc(C(=O)Nc3ccccc3N)cc2)Oc2ccc(NS(=O)(=O)c3ccc(Cl)cc3)cc2CC1=O | . | . | . | -46
CCC(=O)N(C1=C(NC(C)C)C(=O)c2ccccc2C1=O)C(C)C | -2 | 6 | 9 | 13
Cc1ccc(NC(=O)c2cccs2)cc1S(=O)(=O)Nc1cccc(Cl)c1 | 1 | 60* | 39 | 28
COc1ccccc1CNc1nc(Nc2cccc(-c3cnco3)c2)c2sccc2n1 | . | 98* | 75* | 5
COCC(=O)Nc1ccc2c(c1)C(=O)N(C)C[C@@H](OC)[C@@H](C)CN(Cc1cc(F)ccc1F)[C@H](C)CO2 | . | . | . | 10
COCCOC(=O)C1=C(C)NC2=C(C(=O)CC(C)(C)C2)C1c1cc2c(cc1Br)OCO2 (stereo not drawn) | -2 | 60* | 6 | 37
CN1[C@H](C(=O)NC2CCCC2)[C@@H](CO)[C@@H]2Cn3c(ccc(-c4cccc(F)c4)c3=O)[C@@H]21 | . | . | . | -7
Cc1cccc(-n2ncc3c(N4CCCC4)ncnc32)c1 | 6 | 57* | 22 | 36
CC(=O)c1ccc(NS(=O)(=O)Cc2ccccc2)cc1 | 1 | 6 | 8 | 13
CC(C)NC(=O)CSc1ncccc1-c1nc2ccccc2[nH]1 | 0 | -4 | 4 | -2
COc1ccccc1C#Cc1ccc2c(c1)O[C@@H](CN(C)C)[C@H](C)CN([C@H](C)CO)S2(=O)=O | . | . | . | -1
COc1ccc(/C=N/Nc2ncc(-c3ccccc3)cn2)c(OC)c1 | -2 | -8 | -16 | .
O=C(CSc1nc2c(cnn2-c2ccc(F)cc2)c(=O)[nH]1)N1N=C(c2cccs2)CC1c1ccc(F)cc1 (stereo not drawn) | 4 | 57* | 50* | -1
CC1CCCCN1C(=O)c1cc(-c2ccc3c(c2)OCO3)on1 (stereo not drawn) | 7 | 24 | 12 | -59
Cn1cc(CN2CCCC(CO)(Cc3cccc(Cl)c3)C2)cn1 (stereo not drawn) | -3 | -3 | 10 | 9
CCCN1[C@@H]2c3ccc(-c4ccccc4)c(=O)n3C[C@@H]2[C@@H](CO)[C@@H]1C(=O)NCCc1cn(C)cn1 | . | . | . | 12
SMILES | HSP90 inh | TWEAK Fn14 block | TROY NFkB inh | LGR2 antag
N#C/C(=N/Nc1ccc(OC(F)(F)F)cc1)C(N)=S | -1 | 80* | 49 | 33
Cc1cccc(C)c1N(CC(=O)Nc1cc(Cl)ccc1Oc1ccccc1)S(C)(=O)=O | 3 | 10 | 52* | .
CCCCC(=O)N(C)c1c(C)nc2ccc(C(=O)N3CCCCC3)cn12 | . | 0 | -13 | 100*
O=C(CC1CC1)N[C@H]1CC[C@@H](CCNS(=O)(=O)c2ccc(F)cc2)O[C@H]1CO | . | . | . | 14
O=C(c1ccc(S(=O)(=O)c2cccc(Cl)c2)c([N+](=O)[O-])c1)N1CCN(c2ccccn2)CC1 | -1 | 90* | 58* | 59*
CC(C)(C)NC(=O)CN(Cc1ccccc1)S(=O)(=O)c1ccccc1 | -1 | 54* | 4 | 34
COc1ccc(CC(=O)Nc2cccc3c2CCCC3)cc1 | 8 | 104* | -10 | .
